# Among all 39,000 compounds or so, about 3,300 (8.5%) were called active. Many of the other results were omitted from the sample, so actives are more common in it than they were.
# System: HepG2
# Experiment: cytotoxicity call (relative viability < 0.9)
# Conditions: 10 µM
row,Structure (SMILES),cytotoxicity call
1,C[C@H](CO)N1C[C@H](C)[C@@H](CN(C)CC2CCCCC2)Oc2ccc(NC(=O)Cc3cn(C)c4ccccc34)cc2CC1=O,inactive
2,C[C@@H]1CCCCO[C@H](CN(C)S(=O)(=O)c2cccs2)[C@H](C)CN([C@H](C)CO)C(=O)c2cc(NC(=O)Nc3ccc(F)cc3)ccc2O1,active
3,COc1cc(NC(=O)c2cccc(-n3cc(NC(=O)Nc4cccc(C)c4)cn3)c2)cc(OC)c1OC,active
4,O=C(C[C@H]1CC[C@H]2[C@@H](COC[C@H](O)CN2S(=O)(=O)c2cccc(Cl)c2)O1)N1CCOCC1,inactive
5,COc1ccc(C(=O)Nc2cccc(CN3C(=O)[C@@]4(O[C@@H](CC(=O)N5Cc6ccccc6C[C@H]5CO)[C@H]([Si](C)(C)c5ccc(OC)cc5)[C@H]4C)c4ccccc43)c2)cc1,active
6,COc1cccc(NC(=O)N[C@@H]2CC[C@H](CC(=O)N3CCOCC3)O[C@H]2CO)c1,inactive
7,CC(C)C(=O)Oc1ccc(CO)cc1C(CCN(C(C)C)C(C)C)c1ccccc1.O=C(O)C=CC(=O)O (stereo not given),active
8,O=C(CCCCCCC(=O)Nc1ccccc1O)N/N=C/[C@H](O)[C@@H](O)[C@H](O)CO,inactive
9,COc1ccc2c3c(n(c2c1)C)[C@H](CO)N(C[C@]13CCN(CC1)Cc1cccc(c1)F)C(=O)Nc1ccc(cc1)F,active
10,C[C@@H]1CN([C@H](C)CO)S(=O)(=O)c2ccc(C#CCN(C)C)cc2O[C@@H]1CN(C)S(=O)(=O)c1cccc(F)c1,inactive
11,C[C@H](CO)N1C[C@H](C)[C@@H](CN(C)Cc2ccc(O)cc2)OCc2ccccc2-c2c(n(C)c3ccccc23)C1=O,inactive
12,Cc1ccc(S(=O)(=O)Nc2ccc3c(c2)C(=O)N([C@H](C)CO)C[C@H](C)[C@H](CN(C)Cc2ccc(Cl)c(Cl)c2)OCCCC[C@H](C)O3)cc1,inactive
13,COc1ccc(S(=O)(=O)Nc2cccc3c2O[C@@H](CN(C)Cc2ccc(Cl)c(Cl)c2)[C@H](C)CN([C@@H](C)CO)C3=O)cc1,inactive
14,C[C@@H]1CN([C@@H](C)CO)C(=O)Cc2cc(NS(=O)(=O)c3ccccc3)ccc2O[C@@H]1CN(C)Cc1ccc(Cl)c(Cl)c1,active
15,COc1ccc(S(=O)(=O)Nc2ccc3c(c2)CC(=O)N([C@@H](C)CO)C[C@@H](C)[C@H](CN(C)Cc2ccc(C(=O)O)cc2)O3)cc1,inactive
16,Cc1cc(C(=O)Nc2cccc3c2O[C@H](CN(C)Cc2ccccc2)[C@H](C)CN([C@@H](C)CO)C3=O)n(C)n1,inactive
17,CCCCOc1ccc(C(=O)CCN2CCCCC2)cc1.Cl,active
18,C[C@@H]1CN([C@H](C)CO)C(=O)c2cccc(NS(=O)(=O)c3ccc(F)cc3)c2O[C@H]1CN(C)C(=O)Nc1ccc(C(F)(F)F)cc1,inactive
19,C[C@@H]1CN([C@H](C)CO)C(=O)Cc2cc(NC(=O)CCC(F)(F)F)ccc2O[C@H]1CN(C)C(=O)Nc1ccc(C(F)(F)F)cc1,inactive
20,COc1ccccc1N1CCN(c2ncc(C(=O)N3CCN(c4cccc(Cl)c4)CC3)c3ccccc23)CC1,inactive
21,O=C(CCCN1CC=C(n2c(=O)[nH]c3ccccc32)CC1)c1ccc(F)cc1,inactive
22,C[C@@H]1CN([C@@H](C)CO)C(=O)c2c(c3ccccc3n2C)-c2ccccc2CO[C@@H]1CN(C)C(=O)[C@H](C)c1ccccc1,inactive
23,CCCNC(=O)N(C)C[C@@H]1Oc2cc(-c3ccc(C)cc3)ccc2S(=O)(=O)N([C@H](C)CO)C[C@@H]1C,inactive

row,Structure (SMILES),cytotoxicity call
1,COc1cc(C(=O)OCCN2CCCN(CCOC(=O)c3cc(OC)c(OC)c(OC)c3)CC2)cc(OC)c1OC,inactive
2,C[N+]1(C)C[C@@H](O)C[C@H]1C(=O)O,inactive
3,C[C@H](CO)N1C[C@H](C)[C@@H](CN(C)Cc2ccncc2)Oc2cc(C#CC(C)(C)O)ccc2S1(=O)=O,inactive
4,Cc1noc(C)c1S(=O)(=O)N(C)C[C@H]1OCCCC[C@H](C)Oc2ccc(NC(=O)Nc3ccccc3)cc2C(=O)N([C@H](C)CO)C[C@H]1C,inactive
5,COc1ccc(S(=O)(=O)N(C)C[C@H]2OCCCC[C@H](C)Oc3ccc(NC(=O)Nc4ccc5c(c4)OCO5)cc3C(=O)N([C@H](C)CO)C[C@H]2C)cc1,inactive
6,Cc1noc(C)c1NC(=O)N(C)C[C@@H]1OCCCC[C@H](C)Oc2ccc(NC(=O)Nc3ccc4c(c3)OCO4)cc2C(=O)N([C@H](C)CO)C[C@@H]1C,inactive
7,C[C@@H]1CN([C@H](C)CO)C(=O)c2cc(NS(=O)(=O)c3ccc(Cl)cc3)ccc2O[C@H]1CN(C)C(=O)Nc1ccc(C(F)(F)F)cc1,inactive
8,COc1ccc(N2C(=O)C[C@@H](c3ccc(Br)cc3)[C@H]2C(=O)Nc2cccc3cccnc23)cc1,inactive
9,COc1ccc(CN(C)C[C@@H]2OCCCC[C@H](C)Oc3ccc(NS(=O)(=O)c4ccc(C)cc4)cc3C(=O)N([C@H](C)CO)C[C@H]2C)cc1,inactive
10,C[C@H]1CN([C@@H](C)CO)C(=O)c2cc(C#CC3(O)CCCC3)cnc2O[C@H]1CN(C)C(=O)Cc1ccncc1,inactive
11,C[C@@H]1CN([C@@H](C)CO)S(=O)(=O)c2ccc(-c3cccnc3)cc2O[C@H]1CN(C)C(=O)c1cccc(F)c1,inactive
12,Cc1noc(C)c1NC(=O)Nc1cccc2c1O[C@@H](CN(C)C(=O)Nc1ccc(C(F)(F)F)cc1)[C@@H](C)CN([C@H](C)CO)C2=O,inactive
13,CCc1nc(N)nc(N)c1-c1ccc(Cl)cc1,active
14,C[C@@H]1CN([C@@H](C)CO)C(=O)c2c(c3ccccc3n2C)-c2ccccc2CO[C@H]1CN(C)Cc1ccc(Cl)c(Cl)c1,inactive
15,C=CC[C@H](CC(=O)NCCO)C(=O)NC[C@H](OC(=O)[C@@H](CC=C)CC(=O)OC(C)(C)C)c1ccccc1,inactive
16,CC(C)NC(=O)Nc1ccc2c(c1)C(=O)N([C@@H](C)CO)C[C@H](C)[C@H](CN(C)S(=O)(=O)c1ccc(F)cc1)O2,inactive
17,CCCNC(=O)Nc1ccc2c(c1)OC[C@H](C)N(Cc1ccc(-c3ccccn3)cc1)C[C@H](C)[C@H](OC)CN(C)C2=O,inactive
18,C[C@@H]1CN([C@H](C)CO)C(=O)c2cc(NC(=O)CCCN(C)C)ccc2O[C@@H]1CN(C)C(=O)Nc1ccc2c(c1)OCO2,inactive
19,C[C@H](CO)N1C[C@H](C)[C@@H](CN(C)C(=O)NC2CCCCC2)OCCCC[C@H](C)Oc2ccc(NS(=O)(=O)c3ccccc3)cc2C1=O,inactive
20,COc1ccc(CN(C)C[C@H]2OCCCC[C@H](C)Oc3ccc(NC(=O)Nc4ccc(C(F)(F)F)cc4)cc3C(=O)N([C@H](C)CO)C[C@H]2C)cc1,active
21,CC(C)NC(=O)Nc1ccc2c(c1)CC(=O)N([C@H](C)CO)C[C@H](C)[C@@H](CN(C)S(=O)(=O)c1ccccc1)O2,inactive
22,COc1ccc(NC(=O)N(C)C[C@@H]2OCCCC[C@H](C)Oc3ccc(NC(=O)c4ccncc4)cc3C(=O)N([C@@H](C)CO)C[C@H]2C)cc1,inactive
23,C[C@@H]1CCCCO[C@H](CN(C)C(=O)CCC(F)(F)F)[C@H](C)CN([C@@H](C)CO)C(=O)c2cc(NC(=O)CCCCCC(=O)Nc3ccccc3N)ccc2O1,inactive

row,Structure (SMILES),cytotoxicity call
1,CO[C@@H]1CN(C)C(=O)c2ccc(NC(=O)Nc3ccc(Cl)cc3)cc2OC[C@H](C)N(C(=O)Nc2c(C)noc2C)C[C@@H]1C,inactive
2,COCC(=O)Nc1ccc2c(c1)C(=O)N(C)[C@H]1CC[C@H](CC(=O)N3CCc4ccccc4C3)O[C@H]1CO2,active
3,C[C@@H]1CCCCO[C@H](CN(C)S(=O)(=O)c2ccc(Cl)cc2)[C@@H](C)CN([C@@H](C)CO)C(=O)c2cc(NS(=O)(=O)c3cccs3)ccc2O1,inactive
4,COc1ccc(S(=O)(=O)N(C)C[C@H]2OCCCC[C@H](C)Oc3ccc(NC(=O)Nc4ccc5c(c4)OCO5)cc3C(=O)N([C@H](C)CO)C[C@@H]2C)cc1,inactive
5,COc1cccc(CN(C)C[C@@H]2OCc3ccccc3-c3c(n(C)c4ccccc34)C(=O)N([C@@H](C)CO)C[C@@H]2C)c1,inactive
6,C[C@@H]1CN([C@@H](C)CO)S(=O)(=O)c2ccc(C#Cc3ccccc3F)cc2O[C@H]1CN(C)C(=O)Cc1cccnc1,inactive
7,C[C@H](CO)N1C[C@H](C)[C@H](CN(C)S(=O)(=O)c2cn(C)cn2)Oc2ccc(NS(=O)(=O)c3cn(C)cn3)cc2CC1=O,inactive
8,C[C@@H]1CN([C@H](C)CO)C(=O)c2cc(NS(=O)(=O)c3ccc(Cl)cc3)ccc2O[C@@H](C)CCCCO[C@@H]1CN(C)Cc1ccc(C(F)(F)F)cc1,inactive
9,C[C@@H]1CN([C@H](C)CO)C(=O)c2cc(NS(=O)(=O)c3ccc(F)cc3)ccc2O[C@@H](C)CCCCO[C@H]1CN(C)CC1CCCCC1,active
10,C[C@H](CO)N1C[C@H](C)[C@H](CN(C)Cc2ccc(-c3ccccc3)cc2)Oc2ccc(NC(=O)C3CCCCC3)cc2C1=O,active
11,C=CC[C@H](CC(=O)N[C@@H](CO)Cc1ccccc1)C(=O)N[C@@H](COC(=O)[C@@H](CC=C)Cc1ccc(F)cc1)Cc1c[nH]c2ccccc12,inactive
12,Cc1ccc(S(=O)(=O)N(C)C[C@@H]2Oc3ccc(NS(C)(=O)=O)cc3C(=O)N([C@@H](C)CO)C[C@H]2C)cc1,inactive
13,C[C@@H]1CCCCO[C@H](CN(C)C(=O)C2CCCCC2)[C@H](C)CN([C@H](C)CO)C(=O)c2cc(NC(=O)c3ccccc3)ccc2O1,inactive
14,Cc1noc(C2CNC2)n1,inactive
15,COCC(=O)Nc1ccc2c(c1)OC[C@@H](C)N(C(=O)Cc1cccnc1)C[C@H](C)[C@@H](OC)CN(C)C2=O,inactive
16,C[C@@H]1CN([C@H](C)CO)C(=O)c2cccc(NC(=O)Nc3ccc(F)cc3)c2O[C@@H]1CN(C)C(=O)Nc1ccc(C(F)(F)F)cc1,inactive
17,O=C(c1cccc2ccccc12)N(C1CCCC1)C1CCCC1,inactive
18,CC(C)NC(=O)Nc1ccc2c(c1)CC(=O)N([C@H](C)CO)C[C@H](C)[C@@H](CN(C)S(=O)(=O)c1ccc(Cl)cc1)O2,inactive
19,C[C@H]1CN([C@@H](C)CO)C(=O)c2cc(NC(=O)Nc3ccc(C(F)(F)F)cc3)ccc2O[C@@H]1CN(C)S(=O)(=O)c1ccc(Cl)cc1,active
20,C[C@@H]1CN([C@H](C)CO)C(=O)c2cccc(NC(=O)Nc3ccc4c(c3)OCO4)c2O[C@H]1CN(C)C(=O)Nc1ccc(C(F)(F)F)cc1,inactive
21,C[C@@H]1CN([C@H](C)CO)C(=O)CCCn2cc(nn2)CO[C@@H]1CN(C)C(=O)Nc1ccccc1C(F)(F)F,active
22,NC(=O)C1CCOCC1,inactive
23,COc1ccc(cc1)NC(=O)N1CC[C@]2(CC1)CN([C@@H](CO)c1[nH]c3cc(ccc3c12)OC)C(=O)CN1CCOCC1,inactive
